Measurements as given in ChEMBL document CHEMBL3988442, “University of Dundee, Small-Polar-MMV Screening Library” (2021).
Hit rate of the full screen: of about 48,000 compounds, about 13,000 (27%) showed an effect of 50% or more. This is one part of the list.

These compounds were tested on Wolbachia pipientis (assay: Anti-Wolbachia Cell-Based Screen). Settings: 5 µM.
Format: functional
Set-up: scale not given: in the data most compounds retested in dose-response had high values

| Structure (SMILES) | Percent Effect [%] |
| --- | --- |
| Cc1ccc(F)c2c1CCCN2C(=O)Cc1c(C)nn(C)c1C | -7.331 |
| COCCC(=O)NCc1cccnc1-n1cnc2ccccc21 | -10.59 |
| c1cnc2c(-c3nccn3C[C@@H]3CCCN4CCCC[C@H]34)cccc2c1 | 5.22 |
| Cc1nc(CNCC2COCc3c(-c4ccoc4)nnn3C2)cs1 (stereo not given) | -8.682 |
| CCS(=O)(=O)N1CC[C@H]2O[C@H](c3nnc(C)o3)CC[C@H]21 | -2.674 |
| CCOCc1ncn2c1CN(S(=O)(=O)c1cccs1)CC2 | -7.388 |
| CC(C)(C)CCN1CCN(Cn2nccc2-c2cccnc2)CC1 | -19.45 |
| CSCc1nc(CCNC(=O)c2cnn(C(C)C)c2)cs1 | -0.3441 |
| O=C(Nc1ccccc1)c1cccc(S(=O)(=O)NC[C@@H]2C[C@H](F)CN2)c1 | 3.3 |
| Cn1cccc1C(O)CNS(=O)(=O)Cc1ccccc1 (stereo not given) | -5.113 |
| CC1CN(C)CCN1C(=O)c1cccn1Cc1cccs1 (stereo not given) | -1.596 |
| O=S(=O)(c1ccccc1)N1CCOC(Cn2ccnc2)C1 (stereo not given) | 143.1 |
| CC(C)n1nc(CN(C)C)c2c1CN(CC1CC1)CC2.O=C(O)C(F)(F)F.O=C(O)C(F)(F)F | -1.133 |
| COCCN(CC(C)C)C(=O)c1cccc(Nc2cnccn2)c1 | 186.1 |
| Cc1cccc(N2CCC(N3CCCC4(CNC(=O)O4)C3)CC2)c1C (stereo not given) | -4.7 |
| CC(C)(CNC(=O)C1CCCCN1S(C)(=O)=O)N1CCOCC1 (stereo not given) | 1.375 |
| COc1cccc(CN2CCOC(Cn3nc(C)cc3C)C2)c1 (stereo not given) | -2.903 |
| COc1nc2ccccc2cc1CN1CCCC(CNC(C)=O)C1 (stereo not given) | 6.31 |
| COc1ccccc1C(=O)N(C)Cc1nnc2ccccn12 | 155.2 |
| Cc1ccc(C(=O)N2C[C@@H]3[C@@H](C2)OCC(=O)N3Cc2cccnc2)o1.O=C(O)C(F)(F)F | -3.343 |
| CC[C@H]1CN(C(=O)c2cccnc2)CC[C@H]1CC(=O)NC1CC1 | 4.498 |
| CCNc1ncc(C(=O)N[C@H](C(N)=O)c2ccccc2)cn1 | 7.272 |
| CO[C@H]1CN(C(=O)c2ccc3oc(C)cc3c2)CC[C@@]12CCCO2 | 0.1168 |
| CN(C)Cc1nnc(C2CCN(c3ncccc3Cl)CC2)n1C1CC1 | -16.88 |
| Cc1ccc(Oc2nccnc2C2CCN(C(=O)C(C)(C)N)CC2)cc1 | 108.2 |
| CN(C)C(=O)c1ccc(NCCNc2ccc3ccccc3n2)nc1 | -5.082 |
| Cn1ccnc1CN1CC[C@@H](NS(C)(=O)=O)[C@@H]1Cc1ccccc1.O=C(O)C(F)(F)F | 9.127 |

| Structure (SMILES) | Percent Effect [%] |
| --- | --- |
| CC(C)(CNC(=O)NCCc1ccn(-c2ccccc2)n1)C(N)=O | 145.8 |
| O=C(NCCO)c1coc(Cn2cnc3ccccc32)n1 | -7.13 |
| Cc1cc(C)c2nc(CN3C[C@H](CCO)[C@@H](N)C3)cc(O)c2c1 | -3.113 |
| CC(NC(=O)NCCCN1CCCC1=O)c1ccc(Cl)s1 (stereo not given) | 5.893 |
| CC(C)(C)c1nnc(CNc2cc(F)ccc2OCC2CCCO2)o1 (stereo not given) | 0.05226 |
| Cc1cc(C(F)(F)F)c2c(C3CCN(S(=O)(=O)N(C)C)CC3)noc2n1 | -7.595 |
| CCc1nccn1C1CCCN(C(=O)c2ccc3nnc(C)n3c2)C1 (stereo not given) | 92.62 |
| CCOc1ccc(NC(=O)c2cc(C)c(C)o2)cc1CO | -26.64 |
| O=C([C@@H]1CCO[C@@H]2CCN(Cc3ccco3)C[C@H]21)N1CCCCO1 | 1.589 |
| COc1cccc(CNc2nnc(C(C)(C)C)o2)c1OC | 92.71 |
| CC(C)Cc1noc(CN(C)C(=O)C2COc3ccccc3C2)n1 (stereo not given) | -0.9273 |
| COCc1cc(C[C@@H]2CC[C@H](O)[C@@H](CN(C)C)O2)no1 | 7.016 |
| N#Cc1cc(NC(=O)C2CC=CC2)ccc1N1CCC(O)CC1 | -4.254 |
| O=S(=O)(c1ccc(F)cc1)N1CCCC1c1cc[nH]n1 (stereo not given) | 93.9 |
| CCOCC(O)CN1CCN(C(=O)C2CC2)CC1 (stereo not given) | 3.304 |
| Cn1nc2c(cc1=O)CN(CC(=O)Nc1ccc(Cl)cn1)CC2 | -5.01 |
| Cc1c(Br)cccc1C(=O)NCC1CCNCC1.Cl | 5.039 |
| Cc1cccc(-n2nc(CC(C)C)nc2CCC(=O)N(C)C)c1 | 1.155 |
| c1cncc(CN2CCC(c3ccnc4nccn34)C2)c1 (stereo not given) | 122.6 |
| Cc1ccc(CN(C)Cc2nc3ccc(F)cc3[nH]2)cn1 | 92.16 |
| CS(=O)(=O)N1CCn2c(C(=O)N3CCOCC3)cnc2C1 | -13.12 |
| Cc1nc(C(C)C)sc1C(=O)N1CCN(C2CCSCC2)CC1 | 90.05 |
| COc1ccc(C2CCCCCN2Cc2cn(C)nc2C)cc1 (stereo not given) | 97.09 |
| NC(=O)C1CCCN(C(=O)c2cnc3c(cnn3C3CCCC3)c2)C1 (stereo not given) | -9.879 |
| Cc1nc(C)n(CC2CCCN(Cc3ccc(C(N)=O)cc3)C2)n1 (stereo not given) | -2.004 |
| CCCN1CCc2nc(N3CCOCC3)nc(NC(C)C)c2C1 | -9.413 |
| O=C(N[C@@H]1CCC[C@@H](n2ccnc2)[C@@H]1O)c1ccc2c(c1)CCCC2 | 113.7 |

| Structure (SMILES) | Percent Effect [%] |
| --- | --- |
| C=C(C)COc1cccc(C(=O)NCCCc2nnn[nH]2)c1 | 109 |
| CCNC(=O)c1ncn2c1CN(C)S(=O)(=O)c1ccccc1-2 | 6.974 |
| N#Cc1cccc(CS(=O)(=O)NC(Cc2ccccc2)C(N)=O)c1 (stereo not given) | -5.324 |
| CN(C)C(=O)Cc1ccccc1NCc1nc(Cc2ccccc2)no1 | 16.45 |
| CC1COCCN1C(=O)COc1ccc(Oc2ccccn2)cc1 (stereo not given) | 102.9 |
| c1ccc(-c2noc(CCCN3CCCC3Cn3cncn3)n2)cc1 (stereo not given) | 100.9 |
| Cc1nc(C)n(CC2CCCN(Cc3ccc4c(c3)OCCO4)C2)n1 (stereo not given) | 92.75 |
| CCOCCn1c(=O)[nH]c2cc(C(=O)N(C)CCc3cn[nH]c3)ccc21 | -12.36 |
| NC(=O)C1CCN(S(=O)(=O)c2cnn(-c3ccccc3)c2)CC1 | -7.83 |
| CC(CNC(=O)c1cc(-n2cccn2)ccn1)Cn1ccnc1 (stereo not given) | -5.602 |
| FC(F)(F)Cc1noc(CN2CCCC2c2noc(C3CC3)n2)n1 (stereo not given) | 0.1706 |
| COc1ccc(S(=O)(=O)N2CCN(C)c3ncccc3C2)cc1.O=C(O)C(F)(F)F | 100.8 |
| Cc1nn(C)c(C)c1CCC(=O)Nc1nnc(C2CC2)s1 | 27.73 |
| CC(O)CCN(C)S(=O)(=O)Cc1ccc(Br)cc1 (stereo not given) | -1.579 |
| OCC1(CC2CC2)CCCN(Cc2cnc(N3CCOCC3)nc2)C1 (stereo not given) | 1.203 |
| Cc1noc2nc(C3CCCN(Cc4ccncc4)C3)cc(C(F)F)c12 (stereo not given) | 102.2 |
| O=C(O)C(F)(F)F.O=S(=O)(c1cccs1)N1CC[C@@H](O)[C@@H]1Cc1ccncc1 | 6.31 |
| O=C(N[C@@H]1CN(Cc2cccs2)[C@@H]2CCCO[C@@H]21)c1cscn1.O=C(O)C(F)(F)F | 6.119 |
| CC(c1nc(C2CC2)no1)N1CCN(CCCN2CCCC2=O)CC1 (stereo not given) | 95.99 |
| COc1cc(NC(=O)c2cc(C)sc2C)c(C(=O)N(C)C)cc1OC | -0.1136 |
| CCc1nc(N2CCN(c3ncccc3C#N)CC2)c2cnn(C)c2n1 | -1.782 |
| Cc1noc(C(C)C)c1C(=O)NCC1CCCN1Cc1ccccc1 (stereo not given) | -8.242 |
| CO[C@H]1CN(C(=O)c2nc(-c3ccccc3)[nH]c2C)CC[C@H]1N | 99.21 |
| CSCC[C@@H](CO)Nc1ccc(-c2nc(C3CC3)no2)cn1 | -21.62 |
| O=C(O)C(F)(F)F.O=C(c1ccc[nH]1)N1CCO[C@]2(CCC[C@@H]2COc2cccnc2)C1 | -3.807 |
| COc1ccc(CN2CCOC[C@H](OCc3ccccc3)C2)cc1 | -4.744 |
| CCn1nc(C(C)C)cc1C(=O)NCC1CCCN(c2ccccn2)C1 (stereo not given) | 125 |

| Structure (SMILES) | Percent Effect [%] |
| --- | --- |
| Cc1cccc(S(=O)(=O)N2CCCC3(CCCN3S(C)(=O)=O)C2)c1 (stereo not given) | 110.4 |
| Cc1nc(CNC(=O)NCC(O)c2cccc(Cl)c2)cs1 (stereo not given) | -14.28 |
| CCCS(=O)(=O)N1C[C@@H]2COC[C@@H](Cc3nc(C)no3)[C@@H]2C1 | 1.373 |
| CCN(Cc1cccc(C(N)=O)c1)c1ccccc1 | 7.168 |
| CCc1noc(CN(C)Cc2ccc(N3CCCCC3)cc2)n1 | 6.491 |
| CC(=O)N1CCCC(Cc2cncc(Br)c2)C1 (stereo not given) | 130.8 |
| CC(CNC(=O)c1cc(Cn2cnc3ccccc32)[nH]n1)N1CCCC1 (stereo not given) | 2.077 |
| CCN(CCO)C(=O)C1CCC(=O)N(CCc2cccc(F)c2)C1 (stereo not given) | -9.721 |
| COCC(=O)N1CCC2(CC1)CN(c1ncccn1)CCO2 | -1.945 |
| Cn1ccc(C(=O)N2C[C@@H]3CCN(c4cccnc4)C[C@@H]3C2)n1.O=C(O)C(F)(F)F | -11 |
| Cc1nc(C2CCN(C(=O)c3cccnc3)CC2)c2sccn12 | -3.155 |
| COc1cccc(COCC(=O)NC(C(N)=O)c2ccccc2F)c1 (stereo not given) | 9.878 |
| CCOCC1c2c(ncn2C)CCN1C(=O)c1ccoc1 (stereo not given) | 86.79 |
| COc1ccc(NCc2c[nH]nc2-c2cccnc2)cc1 | -7.559 |
| CCN(C)C[C@@H]1CN(Cc2cnc3c(S(C)(=O)=O)cnn3c2)C[C@@H]1CO | -15.72 |
| Cc1ccc(C(=O)NCCCS(C)(=O)=O)c(=O)[nH]1 | 0.8619 |
| COCC(NC(=O)NCc1cccc(C#N)c1)c1ccco1 (stereo not given) | -16.03 |
| CN(C)C[C@@H]1CCC[C@@H]2CN(c3ncccn3)C[C@@H]21.O=C(O)C(F)(F)F | 2.797 |
| CCCc1nnc(NC2CCN(C3CCOCC3)CC2)o1 | -6.121 |
| COc1cccc(CN2CCC(Cc3cnc(CN(C)C)cn3)CC2)c1 | 111.9 |
| O=C(O)c1ccnc(SCc2ccccc2)c1 | 93.4 |
| CCCNC(=O)c1ccc(S(=O)(=O)NC2(COC)CCCC2)cc1 | -2.263 |
| O=C(O)CCc1cccc(C2CCCN2Cc2ccc(F)c(F)c2)n1 (stereo not given) | -6.193 |
| COC[C@@]12CC[C@@H](N3CCOCC3)C[C@H]1CCN(c1cc(C)ccn1)C2 | -3.135 |
